# Assay results: the supplement of paper PMC6555819
# Experiments:
# Assay in all cases: PBM binding z-score (relative to random genomic background probes); higher = stronger binding; sequences stand for … in GC…GCGATTGACAGCGTAGAATGAAGG
# [1] = system: RARg:RXRa (NR concentration 270 nM, RXRa partner concentration 90 nM)
# Procedure, shortened: (§1)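 Regression normalization was applied to scanned fluorescence from custom Agilent 4×180K protein-binding microarrays. Before scanning, arrays were incubated 1 h with ligand-free nuclear receptor dimers, and binding was detected with antibodies against each partner (one per run). Binding z-scores use the random background probes as reference.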
# [2] = system: RARg homodimer (NR concentration 270 nM)
# Procedure, shortened: as §1
# [3] = system: RXRa DBDmut IVT, anti-RXR (DBD mutation: RXRa K156A/R161A, NR concentration 90 nM)
# Procedure, shortened: as §1
# [4] = system: RXRa homodimer (NR concentration 180 nM)
# Procedure, shortened: as §1
# [5] = system: THRa:RXRa (NR concentration 90 nM, RXRa partner concentration 90 nM)
# Procedure, shortened: as §1
# [6] = system: THRa homodimer (NR concentration 90 nM)
# Procedure, shortened: as §1
# [7] = system: VDR homodimer (NR concentration 270 nM)
# Procedure, shortened: as §1
Sequence,PBM binding z-score [1],PBM binding z-score [2],PBM binding z-score [3],PBM binding z-score [4],PBM binding z-score [5],PBM binding z-score [6],PBM binding z-score [7]
GCTAGTTGGTCAGTAAAAGGTGACACACCGGTCG,1.58,1.17,-0.429,0.87,0.938,-0.422,-0.475
TCTTGTAGATCGATAGAGGTTAAGAAAGTGCGCT,0.525,0.389,0.591,1.1,1.48,-0.46,0.0902
TACCCTAGGTCATTGGGCCAGTATAGTACGCATC,4.13,4.3,1.87,3.19,3.08,1.37,1.77
ATCGAAAGGTCGTGAGGTAAGTATACAGAAAGGC,4.63,3.93,1.25,5.18,3.09,1.01,1.24
ATCGAAAGGTCGACGCGGTGAGTATACACCGTTT,4.07,4.09,1.12,3.83,1.97,-0.506,0.391
AGAATGGGGTTATACGTAGATCAGGGAAGAAAGT,2.66,0.984,2.16,4.17,2.8,1.53,1.86
CCTACTGGGCCAAAAAGTTCATTGATGCCGATAA,1.48,1.8,1.51,0.748,0.849,-0.23,4.38
CGAACTAGGTCATTGACAGGACAGTGGATAGTAA,4.35,4.34,2.35,2.59,2.76,0.809,1.22
CGTCCAAAGTCAAAGGTCAGTGAAGAGATGACGG,4.93,5,0.813,5.96,2.81,0.117,0.98
CGAACGAGGTCAAAGGACAGTGAAAGGCGACGTA,6.46,6.17,4.61,6.91,3.88,1.79,3.52
CCGAGGAGGTTACGAGGGGGCATTCAGTGCGAAT,4.21,3.17,2.24,3.28,4.49,0.537,3.87
ATATGTAGGTTATCGGGTCATACAGTTTGCGCAT,3.64,2.84,1.67,3.87,3.68,2.82,3.52
AGAATGAGGTTACTAAAGATCAGGGAAACGCTTG,1.61,1.25,0.94,1.59,2.19,0.398,0.00246
TTGCCAAGGTGAAAGGTCGTTGATGCACGCCTTG,4.33,2.25,0.468,5.91,3.3,0.784,1.34
ATATGTAGGTTAGCTGGGGTCCTTCAGACTAGGC,0.698,0.529,0.183,0.692,3.45,0.268,0.249
CAAACTAGGTCAAGGTCTAAGTCGGTTTGTGCCA,3.81,4.71,1.44,2.49,3.15,1.57,1.14
TAGCCTAGGTCACATCGGGCCAGTATACGCTATA,4.02,4.72,0.602,3.09,4.5,1.15,0.412
TCTTGTAGGTCAATAGAGGTTAAGAAAGTGCGCT,4.56,5.15,1.88,4.31,4.71,0.329,1.63
CCTAGTGGGCCAAGGTCATTGATCAGTCAAAGCA,3.74,3.3,1.05,3.2,3.45,2.05,2.91
TCTAGTTGGTCACGGAGGTCCCACACGACGGGTA,1.02,1.61,0.484,0.931,0.42,0.108,-0.235
CGAACTAGGTCAAGGGACAGTGAAAGGCGACGTA,3.82,4.43,0.75,2.43,2.63,0.755,0.0374
CTCGAAAGGTCGTGCTCAGATGAGTATACCAAAC,4.06,3.84,1.66,4.62,2.22,-0.171,1.15
TCTCGGAGGACACCAAAGGTCAGAGCTCGACATC,4.82,5.32,0.814,4.15,3.65,1.2,1.11
ATCGAAAGGTCCACGAGGTGAGTATACACCGTTT,1.13,1.3,0.571,0.952,1.96,0.835,0.691
CGAACTAGGTCGAGGACAGTGAATCTCCGCACGC,0.749,1.36,0.54,0.381,2.11,1.45,0.0594
TGAATGAGGTTAAATATCAGGGAACGTGGCGTCG,2.18,1.43,1.95,2.84,2.38,0.583,1.02
ATATGTAGGTTGGGGTCATTCAGAAAGTAGGGAA,5.15,3.36,3.69,7,4.34,3.84,6.23
